The source made the active and inactive calls. Unless noted, no rule for the calls is given here.

Test [1] relates to Wnt5a (protein binding on small-molecule microarray). In words: small molecules binding Wnt5a protein – biophysical, small-molecule microarray, 635/667 nm fluorescence, primary screen (AID 1142).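 Also: fluorescence read at 667 nm with signal to noise per printed feature.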 Conditions: 635 nm fluorescence, higher = more signal.
A short description of test [2]: ATP-based viability of Huh7 replicon cells – cell-based, CellTiter-Glo luminescence, basal, 48 h, cytotoxicity control for HCV replication inhibitor project, primary screen (AID 1143).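 Also: Huh7 hepatoma cells carrying a hepatitis C replication reporter with no stimulus; test concentration not given here.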 Conditions: higher = more signal, called active from +8 up or from −8 down. In general terms: In antiviral work, replicon cells carry a viral genome segment that copies itself.
Test [3] is described as follows: Pseudomonas biofilm growth suppression – PAO1 strain, BacTiter-Glo luminescence, LB-PBS, primary screen (AID 1144). Conditions: P. aeruginosa PAO1 biofilm, 12 h, higher = more signal.
Test [4] in a line: basal CRE-LacZ reporter activity in PC12 – cell-based, unstimulated, primary screen (AID 1145). As to conditions: no forskolin, luminescence, 4.5 h, higher = more signal, called active from +8 up or from −8 down.
Test [5] is described as follows: forskolin-driven CRE-LacZ activity in PC12 – cell-based, CRE-LacZ reporter, forskolin-stimulated, primary screen (AID 1146).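 Also: PC12 cells with 6xCRE LacZ reporter stimulated by forskolin 10 µM; beta-galactosidase reporter signal reflecting CREB driven transcription.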 Conditions: luminescence, 4.5 h, higher = more signal, called active from +8 up or from −8 down.
Test [6] concerns the target Streptavidin (Streptomyces avidinii) (UniProt P22629). Briefly: compounds binding control protein streptavidin – biophysical, small-molecule microarray, 635/667 nm fluorescence, artefact control for SMM compound annotation, primary screen (AID 1147).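 Also: signal reflects streptavidin binding to arrayed compounds as a control protein.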 Conditions: higher = more signal.
Test [7] can be described thus: probe aInhba binding on compound microarray – biochemical, small-molecule microarray, 635/667 nm fluorescence, primary screen (AID 1148).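 Also: score merges 667nm spot fluorescence with signal-to-noise for antibody binding to printed compounds.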 As to conditions: higher = more signal.
For test [8], the target named is Torsin-1A (Homo sapiens) (UniProt O14656). Briefly: TOR1A wild-type binding on microarray – cell lysate, small-molecule microarray, lysate, 635/667 nm, primary screen (AID 1149). Conditions: COS7 hTOR1A-WT lysate, 635 nm fluorescence, higher = more signal.
Sequence of Torsin-1A (Homo sapiens) (O14656 whole entry, looked up): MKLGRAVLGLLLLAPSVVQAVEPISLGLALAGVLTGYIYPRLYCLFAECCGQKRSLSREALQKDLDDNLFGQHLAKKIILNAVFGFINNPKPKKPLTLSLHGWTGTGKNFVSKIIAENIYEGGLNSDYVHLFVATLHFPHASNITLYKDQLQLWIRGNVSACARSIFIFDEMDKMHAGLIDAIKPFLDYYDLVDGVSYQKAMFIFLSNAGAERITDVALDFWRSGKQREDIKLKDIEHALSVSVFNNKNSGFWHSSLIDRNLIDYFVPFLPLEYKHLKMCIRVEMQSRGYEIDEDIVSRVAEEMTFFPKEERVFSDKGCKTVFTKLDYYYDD
Test [9] has the same target. Briefly: torsin A mutant lysate binding on microarrays – cell lysate, small-molecule microarray, COS7 lysate, 635/667 nm fluorescence, primary screen (AID 1150).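 Also: score pools 667 nm emission and signal to noise measuring lysate protein binding.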 As to conditions: COS7 hTOR1A mutant lysate, 635 nm fluorescence, higher = more signal.
Test [10] concerns Sonic hedgehog protein (Shh). Briefly: Sonic hedgehog microarray binding compounds – biochemical, small-molecule microarray, 635/667 nm fluorescence, primary screen (AID 1151).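 Also: Shh protein binding to compounds spotted on small-molecule microarray slides; score combines spot fluorescence intensity with signal-to-noise across triplicate slides.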 As to conditions: 635 nm fluorescence, higher = more signal.

Sequence of Streptavidin (Streptomyces avidinii) (P22629 whole entry, looked up): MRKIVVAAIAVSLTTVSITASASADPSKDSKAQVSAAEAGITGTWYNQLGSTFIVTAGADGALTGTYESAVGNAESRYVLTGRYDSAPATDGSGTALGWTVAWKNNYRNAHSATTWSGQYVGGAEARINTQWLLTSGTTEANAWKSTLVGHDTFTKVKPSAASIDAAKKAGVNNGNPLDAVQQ

For the compound `COc1cc(CO)cc(I)c1O[C@H]1C=C(C(=O)NCCO)C[C@@H](NC2CCCCCC2)[C@@H]1O`, the composite z-score in test [1] was 0.29; in test [6], -0.0211; in test [7], -0.0115; with Torsin-1A (Homo sapiens) [8] it was 0.0076; in the test with Torsin-1A (Homo sapiens) [9], 0.243; in test [10], 1.3. Besides, the z-score in test [2] was -1.65 (inactive); in test [3], 0.0741 (inactive); in test [4], 5.46 (inactive); in [5], 0.0453 (inactive).

Take `CC(C)=CCCC=C(C)C(O)C1C=CC2C(=O)N(c3ccccc3)C(=O)C2N1Nc1ccc(C#N)cc1` (stereo not given): the composite z-score in test [1] is 0.218; in test [6], 0.555; in test [7], 0.0841; with Torsin-1A (Homo sapiens) [8], 0.0747; with Torsin-1A (Homo sapiens) [9], 0.536; in test [10], 0.335. In addition, the z-score is -2.81 (inactive) in test [2], -1.21 (inactive) in test [3], 1.39 (inactive) in test [4] and -0.35 (inactive) in [5].

`COCCCNC(=O)[C@@]1(CCC(=O)OC(C)(C)C)COC(c2ccc(OCCCO)cc2)=N1`: the composite z-score in test [1] was 0.23; in [6], 0.905; in [7] it was 0.204; with Torsin-1A (Homo sapiens) [8], 0.589; in the test with Torsin-1A (Homo sapiens) [9] it was 1.4; in test [10], -0.98. Also, the z-score in [2] was -1.7 (inactive); in test [3] it was -0.126 (inactive); in test [4] it was 0.195 (inactive); in test [5], 0.706 (inactive).

In the case of `C=C(CCCC)/C(=C/C[C@H](OC(=O)c1ccncc1)c1ccccc1OCCO)c1cc(C(=O)OC)ccc1OC`, the composite z-score in test [1] is -0.0692; in [6] it was 0.396; in test [7] it was 0.0391; with Torsin-1A (Homo sapiens) [8], 0.0152; with Torsin-1A (Homo sapiens) [9], 0.369; in test [10] it was 1.43. Moreover, the z-score was -1.78 (inactive) in test [2], -0.402 (inactive) in test [3], 11.4 (active) in [4] and 0.179 (inactive) in [5].

With `COc1cc(C(O)C2C=CC3C(=O)N(c4ccccc4)C(=O)C3N2Nc2ccccc2F)cc(OC)c1OC` (stereo not given), the composite z-score in test [1] came out at 0.36; in test [6] it was 0.135; in test [7] it was 0.177; with Torsin-1A (Homo sapiens) [8], 0.0422; with Torsin-1A (Homo sapiens) [9], 0.8; in test [10], 0.429. The z-score in [2] was -1.73 (inactive); in test [3], 0.0706 (inactive); in test [4] it was 1.61 (inactive); in test [5], 1.05 (inactive).

On to `COC(=O)[C@@]1(Cc2ccccc2)[C@H]2c3cc(C(=O)N(C)C)n(Cc4ccc(C(F)(F)F)nc4)c3C[C@H]2CN1C(=O)c1ccccc1`, for which the composite z-score in test [1] is 0.598; in [6], 2.08; in [7] it was 0.433; with Torsin-1A (Homo sapiens) [8], 0.167; in the test with Torsin-1A (Homo sapiens) [9] it was 0.511; in test [10], -0.561. The z-score in test [2] is -1.94 (inactive); in [3], -0.0691 (inactive); in test [4] it was -0.189 (inactive); in test [5], 0.484 (inactive).

As for `COC(=O)[C@@]1(Cc2ccc(OC)cc2)[C@H]2c3cc(C(=O)N4CCCC4)n(Cc4c(CO)[nH]cc(C)c4=O)c3C[C@H]2CN1C(=O)c1ccccc1`, the composite z-score in test [1] was 0.702; in test [6], 1.51; in test [7], 0.0569; with Torsin-1A (Homo sapiens) [8], 0.272; with Torsin-1A (Homo sapiens) [9], 1.25; in [10] it was -0.65. Further, the z-score was -1.1 (inactive) in test [2], -0.101 (inactive) in test [3], 0.37 (inactive) in [4] and 1.41 (inactive) in test [5].

For the compound `O=C1OCCC=C[C@H]2OC34C=CCN(c5ccc6ccccc6c5)C(=O)[C@H]3N(CCO)C(=O)[C@@H]4C12` (stereo not given in full), the composite z-score was -0.457 in test [1]; -0.906 in test [6]; -0.753 in test [7]; -1.41 with Torsin-1A (Homo sapiens) [8]; -0.669 in the test with Torsin-1A (Homo sapiens) [9]; 0.116 in test [10]. Besides, the z-score in [2] is 0.291 (inactive); in test [3], -0.663 (inactive); in test [4], -0.887 (inactive); in test [5], 0.463 (inactive).

As for `OCCCC1=CC(c2ccc(CN3CCCC3)cc2)N(Cc2cccc(OC(F)(F)F)c2)CC1` (stereo not given), the composite z-score is -0.131 in test [1]; -0.69 in [6]; -0.0791 in test [7]; 0.265 with Torsin-1A (Homo sapiens) [8]; -0.165 in the test with Torsin-1A (Homo sapiens) [9]; 0.365 in [10]. In addition, the z-score in test [2] was -9.01 (active); in test [3], 0.697 (inactive); in test [4], -0.0884 (inactive); in [5], 0.593 (inactive).

The values are drawn from PubChem BioAssay.
